Experimental findings from PubChem BioAssay (NCI) are described below.

About 83,000 compounds went through this panel and 20% of them were active in at least one assay; those are over-represented in the sample as a whole.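 Values shown are percent growth following 48 h exposure of cells in 96-well plates to a single concentration of compound; below 10 was considered active.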 Unmarked numbers belong to inactive results. The source made the active and inactive calls.

The subject of this test is HL-60(TB) leukemia. Briefly: NCI-60 one-dose screen, 48 h (100 = growth as untreated, 0 = no growth, -100 = all killed). The following applies: 10 µM unless noted.
With `Cc1ccc(C2SCC(=O)N2NC(=O)c2[nH]c3ccc(F)cc3c2-c2ccccc2)cc1` (stereo not given), the growth is 78.6%.
The same measure for `CC(/C=N/NC(=O)c1cc(-c2ccco2)[nH]n1)=C\c1ccccc1`: 99%; for `Cc1ccc2c(c1)C(C)Cc1c(ncnc1-n1cnc3cc(C)ccc31)N2C` (stereo not given): -22% (active); for `Cc1ccc(NC(=O)c2cc(NCc3cc(O)ccc3O)ccc2O)cc1`: 16.1%.
Next, `O=C(COc1cc(O)c2c(=O)cc(-c3ccccc3)oc2c1)Nc1ccccc1C(F)(F)F`: 55%; `N#Cc1c(Nc2ccccc2)nc2n(c1=O)-c1ccccc1Sc1ccccc1-2`: 79.6%.
The same measure for `CCCCCCCCCCC(C(O)c1ccccc1)N1CCCCC1` (stereo not given): -28.5% (active); for `CN(c1ccccc1)c1ncnc2c1ncn2C`: 105%; for `COc1cc([C@@H]2c3cc4c(cc3C(OC3O[C@@H]5COC(C)O[C@H]5[C@H](O)[C@H]3O)C3COC(=O)[C@@H]32)OCO4)cc(OC)c1O` (stereo not given in full): -2.39% (active).
Turning to `COc1cc(C(=C2O[C@@H]([C@H]3COC(C)(C)O3)[C@H]3OC(C)(C)O[C@@H]23)c2cc(OC)c(OC)c(OC)c2)cc(OC)c1OC`, the growth was 107%.
Consider `COc1ccc(-c2nnc(N3CCN(C(=O)CN4CCN(c5ccccc5)CC4)CC3)nc2-c2ccc(OC)cc2)cc1`, for which the growth was -58.6% (active).
For the compound `CCOC(=O)c1cc2c(n1Cc1cc(OC)cc(OC)c1Br)-c1nc(NC(C)=O)sc1CCC2`, the growth is 43.1%.
Next, `COc1cccc(CCC(=O)c2cc3c(N)c(C(=O)Nc4ccccc4)sc3nc2C)c1`: 6.59% (active); `CC[C@@]12C=CCN3CC[C@]4(c5cc(NC(=O)COc6cc(OCC(=O)Nc7cc8c(cc7OC)N(C)[C@H]7[C@@](O)(C(=O)OC)[C@H](OC(C)=O)[C@]9(CC)C=CCN%10CC[C@]87[C@@H]%109)cc7oc(-c8ccccc8)cc(=O)c67)c(OC)cc5N(C)[C@@H]4[C@](O)(C(=O)OC)[C@H]1OC(C)=O)[C@H]32`: 88.2%.
Next, `Clc1cn2cc(-c3ccc(Cl)c(Cl)c3Cl)nc2s1`: 85.3%; `O=C(Nc1ccc(Cl)c(Cl)c1)OCn1ncc2ccc([N+](=O)[O-])cc21`: 96.3%; `COC(=O)[C@@H]1CCCN1C(=O)[C@@H]1CCCN1C(=O)[C@@H](Cc1c[nH]c2ccccc12)NC(=S)Nc1cc(C(F)(F)F)cc(C(F)(F)F)c1`: 11.1%.
Next, `O=C(NNc1ccccc1)C1CCCN1` (stereo not given): 9.36% (active); `Cc1cc2c(cc1C)N(C(=O)CCl)CC(=O)N2`: 8.25% (active); `NCCNc1ccc([N+](=O)[O-])cc1`: 91.9%.
As for `CCCCOc1nc2ccc(Cl)cc2cc1/C=C/C(=O)/C=C1/CC(c2cc3cc(Cl)ccc3nc2OCCCC)Nc2ccccc2N1` (stereo not given), the growth is 101%.
Consider `COc1c(-c2cc(-c3ccc(C)o3)[nH]c(=O)n2)c(O)cc2occc12`, for which the growth is 38.2%.
Next, `Oc1c(-c2cc(C(F)(F)F)[nH]n2)cc(Cl)c(OCc2ccc(Cl)cc2)c1-c1ccc(Cl)c(C(F)(F)F)c1`: -10.8% (active); `CCCc1cc(=O)n2c(C(=O)Nc3cccc(C(=O)OCC)c3)c(C(=O)Nc3ccc(F)cc3)sc2n1`: 73.6% [30 µM]; `N#C/C(=C\c1cccc2cnccc12)N1N=NC2C=CC=CC21` (stereo not given): 8.65% (active).
Next, `C/C(=N/NC(N)=S)c1sc(Nc2cccc(Cl)c2)nc1C`: 65%.
With `O=Cc1ccc(O)c2ncccc12`, the growth was -69.3% (active).
The same measure for `CC[C@H](Nc1cc(C)nc(N)n1)c1nc2cccc(NCc3ccc(C(=O)NO)cc3)c2c(=O)n1-c1ccccc1`: 2.35% (active).
For `Cn1ccc(=O)c(S(N)(=O)=O)c1`, the growth is 96.4%.
On to `C#CCN(CCCOc1ccc(Cl)cc1Cl)CCCSC(=O)CCCCCN1/C(=C\C=C2/CCCC(/C=C/C3=[N+](CCCCCC(=O)[O-])c4ccccc4C3(C)C)=C2Cl)C(C)(C)c2ccccc21`, for which the growth was -44.2% (active).
The same measure for `O=C(CN1C=NC2C(N3CCOCC3)=NC=NC21)c1cccc2ccccc12` (stereo not given): 103%.
The same measure for `Cc1ccnc2c1ccc1c(C)ccnc12`: -5.64% (active); for `CC(C)C[C@H](C(=O)N[C@@H](C)C(N)=O)N1CC=CCN(O)S1(=O)=O`: 110% [5 µM].
For `COc1ccc(-n2nc(C)c3c(Nc4ccc(NC(=O)Nc5ccc(Cl)c(C(F)(F)F)c5)cc4)ncnc32)cc1`, the growth is -9.54% (active).
With `O=[N+]([O-])c1ccc(Br)o1`, the growth was 74.8%.
The same measure for `N=C(N)c1ccc(-c2ccc(-c3ccc(-c4cccs4)s3)s2)cc1`: 100%; for `C/C=C(/C)C(=O)OC1C=C(CO)C(=O)C(OC(=O)C2(C)OC2C)C1C(C)C` (stereo not given): -24.9% (active); for `O=C1c2cc3c(cc2-c2c1c1ccc(Cl)cc1c(=O)n2C[C@H](O)[C@@H](O)[C@H](O)CO)OCO3`: -5.75% (active).
Next, `C=C1C(=O)O[C@H]2[C@H]1CC/C(COC(=O)NCc1cc(OC)c(OC)c(OC)c1)=C\CC[C@@]1(C)O[C@@H]21`: 11.5%.
The same measure for `COc1nc(N)nc(-n2c(-c3ccc(C)cc3)nc3ccccc32)c1NCc1ccc(C)cc1`: 101%.
